# Only some compounds are listed: those with a hit (about 9.2% of all), similar ones and a draw of the others.
# HTT aggregate = qHTS Multiplex Assay to Identify Dual Action Probes in a Cell Model of Huntington: Aggregate Formation (GFP). PC12 HttQ103-GFP aggregates, Acumen cytometry, 40 h. Potency, µM (series often up to 46.1 µM), for inactives: at the top dose activity change, negative = inhibition, actives largely listed as inhibitors. 220,000 tested, 1.1% active; active means well fitted curve in the direction sought with a large enough effect; inconclusive means small, poorly fitted or top-dose-only effect, or another doubt; inactive means no such curve, though single readings can be large; an effect the other way counts as inactive or inconclusive; further: on the % scale 0 is the no-effect control and ±100 the full control effect; nearly all actives have a fitted effect of over 60% in size
#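 Quantitative HTS on tebufenozide-induced (100 nM) PC12 cells stably expressing polyQ103 Huntingtin exon 1–GFP. Reduction of bright GFP aggregates, detected by laser scanning cytometry after lysis, identified actives across the titration.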
# HPGD inh = qHTS Assay for Inhibitors of HPGD (15-Hydroxyprostaglandin Dehydrogenase); 15-hydroxyprostaglandin dehydrogenase [NAD(+)] (Homo sapiens), P15428; purified HPGD, NADH fluorescence kinetic, PGE2 substrate; Potency, µM, for the others: at the top dose activity change, negative = inhibition, usual class: inhibitors; 150,000 tested, 4.3% active; further: on the % scale 0 is the no-effect control and ±100 the full control effect
# Target sequence (P15428 whole entry, looked up): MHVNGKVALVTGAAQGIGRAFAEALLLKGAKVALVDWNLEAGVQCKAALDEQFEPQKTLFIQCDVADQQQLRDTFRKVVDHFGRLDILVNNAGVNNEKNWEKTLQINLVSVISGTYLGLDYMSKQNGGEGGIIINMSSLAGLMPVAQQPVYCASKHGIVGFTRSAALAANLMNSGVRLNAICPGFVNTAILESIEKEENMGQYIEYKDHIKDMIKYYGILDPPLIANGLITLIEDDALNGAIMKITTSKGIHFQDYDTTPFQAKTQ
#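 NADH formation kinetics: reaction with 30 uM PGE2 and 1 mM NAD+ (final), 20 nM enzyme, Tris-HCl pH 8 with Tween 20, after 15 min compound preincubation at room temperature. Fluorescence change, last versus first of five reads.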
# KDM4E inh = qHTS Assay for Inhibitors of Human Jumonji Domain Containing 2E (JMJD2E); Lysine-specific demethylase 4E (Homo sapiens), B2RXH2; JMJD2E catalytic domain, FDH-coupled NADH fluorescence (FDH is formaldehyde dehydrogenase); Potency, µM (top dose mostly 57.1 µM), inactives show at the top dose activity change, negative = inhibition, usual class: inhibitors; 230,000 tested, 1.6% active; AID 2147, 2009;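 further: 0% = wells with enzyme and -100% = buffer wells without enzyme; nearly all actives have a fitted effect of over 50% in size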
# ALDH1A1 block = qHTS Assay for Inhibitors of Aldehyde Dehydrogenase 1 (ALDH1A1); Aldehyde dehydrogenase 1A1 (Homo sapiens), P00352; Purified ALDH1A1, NADH fluorescence, propionaldehyde substrate; Potency, µM (titrated, usually from 75.3 µM), without a hit: at the top dose activity, negative = inhibition, usual class: inhibitors; 220,000 tested, 7.3% active; AID 1030, 2008;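 further: plate controls were no enzyme wells and a reference inhibitor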
# Target sequence (P00352 whole entry, looked up): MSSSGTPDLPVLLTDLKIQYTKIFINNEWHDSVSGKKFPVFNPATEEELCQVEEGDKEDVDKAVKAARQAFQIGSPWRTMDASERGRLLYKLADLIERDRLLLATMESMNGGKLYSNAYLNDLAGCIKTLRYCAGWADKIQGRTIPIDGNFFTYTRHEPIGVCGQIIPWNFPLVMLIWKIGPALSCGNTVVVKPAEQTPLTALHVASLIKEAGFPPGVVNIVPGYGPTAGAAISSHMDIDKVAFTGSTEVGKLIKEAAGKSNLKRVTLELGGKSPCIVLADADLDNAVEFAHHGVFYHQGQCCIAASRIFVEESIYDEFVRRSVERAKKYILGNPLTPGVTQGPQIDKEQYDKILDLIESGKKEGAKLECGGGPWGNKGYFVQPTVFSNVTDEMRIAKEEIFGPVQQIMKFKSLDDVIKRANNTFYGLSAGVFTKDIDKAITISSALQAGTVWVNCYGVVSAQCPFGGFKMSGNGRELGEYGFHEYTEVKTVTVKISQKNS
# LMNA splice mod = qHTS Assay for Modulators of Lamin A Splicing; HeLa LMNA splicing GFP/RFP minigene ratio, 48 h; Potency, µM (doses to about 46.1 µM), without a hit: at the top dose ratio change, negative = inhibition, hits mostly inhibitors; 200,000 tested, 0.01% active; AID 1487, 2009; active means well fitted inhibition curve with a large enough effect in the signal ratio, with a control signal flat, not every such curve was filed as active; inconclusive means small, poorly fitted or top-dose-only effect, or effect the other way, or a change in a side signal; the % refers to the signal ratio; further: on the % scale 0 is the no-effect control and ±100 the full control effect
#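 S3 HeLa stable clones carrying a lamin A-EGFP splicing minigene plus DsRed2 were seeded at 600 cells/well in Opti-MEM with 2% FBS, pin-dosed and incubated 48 h at 37°C. Acumen cytometry (488 nm) gave the GFP/RFP total-intensity ratio.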
# HTT cytoprotect = qHTS Multiplex Assay to Identify Dual Action Probes in a Cell Model of Huntington: Cytoprotection (ATP); Potency, µM (titrated, usually from 56.4 µM), for inactives: cytoprotection (ATP increase), usual class: activators; 230,000 tested, 0.14% active; PC12 HTT-Q103 induced, cytoprotection, ATP luminescence, 40 h; active means well fitted curve in the direction sought with a large enough effect; inconclusive means small, poorly fitted or top-dose-only effect, or another doubt; inactive means no such curve, though single readings can be large; an effect the other way counts as inactive or inconclusive; further: % of control where 0% means no effect; nearly all actives have a fitted effect of over 45% in size
#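 Readout: ATPlite luminescence (ATP level). Model: stable PC12, inducible Htt exon1 Q103-GFP. Inducer: tebufenozide, 100 nM final. Compounds: dose series. No G418 in medium.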
# The depositor's hits bear a star; ? = inconclusive; / = no result given; [ ] = dose if it differs, or a comment. Unless noted, the call rests on the fitted dose curve; in most records, active means well fitted inhibition curve with a large enough effect (not every such curve was filed as active); inconclusive means small, poorly fitted or top-dose-only effect, or another doubt; inactive means no such curve, though single readings can be large or run the other way. Potency means the concentration at half of the fitted maximal effect.
SMILES,HTT aggregate,HPGD inh,KDM4E inh,ALDH1A1 block,LMNA splice mod,HTT cytoprotect
Cc1c(C(=O)NCCc2ccc(Cl)cc2)sc2nc3n(c(=O)c12)CCCC3,/,/,/,/,11%[46 µM],/
CSc1ccc(CNC(=O)c2sc3ncnc(N(C)C4CCCCC4)c3c2C)cc1,/,/,/,/,10%[46 µM],/
CC1=NN(c2ccc(S(=O)(=O)O)cc2Cl)C(=O)C1,-14%[9.22 µM],/,10%,11µM*,3%[46 µM],15%[10 µM]
Cc1cc(C)c(NC(=O)c2sc3nc4c(cc3c2N)C(=O)CC(C)(C)C4)c(C)c1,-17%,-12%,-3%,0.25µM*,4%,/
O=C1CNC(=O)/C1=C/c1ccccc1,-2%,14µM*,7%,-2%,-12%,/
COc1ccc(C2=N[C@@H](C(C)C)CO2)cc1,/,-6%,/,-12%[120 µM],/,-19%[96.6 µM]
COc1ccc(CCN2C(=O)CC(N3CCN(c4ccccn4)CC3)C2=O)cc1OC (stereo not drawn),9%,-12%,3%,25µM*,2%,6%
O=C(c1cccc(F)c1)N1CCC2(CCCN(c3ncccn3)C2)CC1,/,-16%,/,5%,/,-5%
CC(C)(C)C1CCc2c(sc(NC(=O)CSc3ncn[nH]3)c2C#N)C1 (stereo not drawn),?,14µM*,4%,8.9µM*,?,-13%[10 µM]
COc1cccc(NC(=O)C(OC(=O)c2ccc([N+](=O)[O-])o2)c2ccccc2)c1 (stereo not drawn),-14%,-17%,-19%,22µM*,7%,/
COc1cccc(OCc2nnc(SCC(=O)N3c4ccccc4Sc4ccc(Cl)cc43)o2)c1,-3%,-20%,6%,10µM*,?,-21%[10 µM]
COc1cc(OC)cc(-c2n[nH]c(=S)n2-c2ccc3c(c2)OCO3)c1,7%,25µM*,?,5%,2%,-5%[10 µM]
COCCNC(=O)CCc1nc(-c2ccccc2)no1,-2%,16µM*,-4%,2%,-12%,-12%[0.074 µM]
Nc1ncnc2c1ncn2[C@@H]1CCCO1,/,/,/,/,/,5%[1.9 µM]
Cc1cccc(-c2nc(Cn3c(=O)cc(-c4ccccc4)c4c(C)nn(C)c43)c(C)o2)c1,/,/,/,/,-23%[46 µM],/
CCOC(=O)CCN1C(=O)[C@H]2[C@H]3[C@H](O)[C@H](O)C/C(=N/OCC(C)C)[C@H]3CC[C@@H]2C1=O,/,/,/,4%[13.5 µM],/,?
COc1ccccc1NC1=C(NC(C)=O)C(=O)c2ccccc2C1=O,28%,/,25µM*,?,?,13%[10 µM]
CCCCn1c(Cc2ccccc2)n[nH]c1=S,-6%,?,0%,14µM*,-12%,-19%[10 µM]
O=C(c1cc(C(F)(F)F)cc(C(F)(F)F)c1)N1CCC2(CCCN(c3ncccn3)C2)CC1,/,-21%,/,-3%,/,-53%
O=C(Nc1ccc(Cl)c(C(F)(F)F)c1)c1nc2ccccc2nc1N1CCCCC1,/,/,/,/,6%[46 µM],/
CC(C)(C)c1ccccc1NC(=O)c1c(O)c2cccc3c2n(c1=O)CC3,11%[9.22 µM],/,?,?,?,?
CCOC(=O)c1cc(-c2c(Cl)cccc2Cl)no1,16%[9.22 µM],/,-9%,-1%,/,5%[10 µM]
CCSCCc1nnc(NC(=O)Nc2cccc(C(F)(F)F)c2)s1,11µM*,-4%,7%,11%,?,-11%[1.9 µM]
CCOC(=O)c1cc(-c2ccccc2)n(CCC(=O)NC2CCCCC2)c1C,/,/,/,/,22%[46 µM],/
CCN(CC)C(NC(=O)Cc1ccccc1)C(Cl)(Cl)Cl (stereo not drawn),10%,14µM*,4%,?,6%,-5%
SMILES,HTT aggregate,HPGD inh,KDM4E inh,ALDH1A1 block,LMNA splice mod,HTT cytoprotect
O=C(CCl)c1ccc(Cc2ncc(C(F)(F)F)cc2Cl)s1,-6%,-22%,-1%,0.71µM*,-4%,-21%
O=C(Nc1cc(Cl)ccc1Cl)c1cc(S(=O)(=O)NCCc2ccccc2)ccc1F,/,/,/,/,-7%[46 µM],/
O=[N+]([O-])c1ccc(COc2cccc(CNc3ccc(F)cc3)c2)cc1,11%,-8%,-3%,14µM*,?,-22%[10 µM]
COc1ccccc1N/C=C1/Sc2cc(Cl)ccc2NC1=O,4%,/,-5%,?,-15%[46 µM],7%
CCN(CC(=O)NCc1cccs1)C(=O)CCc1c[nH]c2ccccc12,-5%,/,-6%,2%,-16%[46 µM],-37%
CN(C)C(=O)c1ccc(-c2ccc3ncnc(NCc4ccccc4)c3c2)cc1,/,/,/,?,?,-72%
Cc1ccc(C(=O)CCC(=O)N2CCN(C(=O)c3ccco3)CC2)cc1,1%,/,3%,22µM*,4%[46 µM],-10%
O=C(NCc1ccco1)c1ccccc1NS(=O)(=O)c1cccs1,7%,-18%,-14%,?,-1%,1%[0.074 µM]
CCN(CC)c1ccc(NC(=O)COc2ccccc2C)cc1S(=O)(=O)Nc1ccccc1OC,2%,28µM*,-15%,12µM*,-8%,-3%[10 µM]
O=C(Nc1nccs1)c1ccc(Cl)cc1[N+](=O)[O-],5%,-2%,2%,19%,8%,-21%
Cc1ccc(/C=N/N(Cc2ccccc2)c2ccccc2)o1,-3%,/,-11%,20µM*,?,-28%
CCOC(=O)C1CCC(CN(Cc2ccc(Cl)cc2)S(=O)(=O)c2ccc(Br)cc2)CC1 (stereo not drawn),/,/,/,/,-17%[46 µM],/
O=C(CSc1nnnn1-c1cccc2ccccc12)Nc1ccc(N2CCOCC2)c(Cl)c1,?,-6%,1%,1.8µM*,4%,-2%
CC(C)C1Cc2c(sc(NC(=S)NC(=O)c3ccccc3)c2C#N)CO1 (stereo not drawn),-7%,-25%,2%,-6%,1%,-3%[10 µM]
